Assay results: PubChem BioAssay (NCATS)
Results filed as inconclusive are left out. Unmarked numbers belong to inactive results. Calls come from the whole dose curve; as a rule, active = well fitted cell-killing curve with a large enough effect; inconclusive = small, poorly fitted or top-dose-only effect; inactive = flat fitted curve, though single readings scatter.

Test: Cell Viability - Renal Proximal Tubule (AID 545);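 note: 0% = DMSO only and -100% = 100 µM tamoxifen; nearly all actives have a fitted effect of over 40% in size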
Conditions: renal proximal tubule cells viability, primary cells of rat origin; series mostly up to 91.7 µM; activity change, negative = cytotoxicity: at the top concentration
Excerpt: NIH Chemical Genomics Center [NCGC]
NIH Molecular Libraries Screening Centers Network [MLSCN]
National Institutes of Environmental Health Sciences [NIEHS]
National Toxicology Program [NTP]
We have developed a 1536-well cell-based assay for quantitative high throughput screening (qHTS) against a number of cell lines to determine in vitro cytotoxicity of small molecules. This particular assay uses the renal proximal tubule cells which are derived from normal kidney cells freshly isolated from rat.
NCGC Assay Protocol Summary:
The CellTiter-Glo luminescent cell viability assay (Promega) is a homogeneous method to measure the number of viable cells in culture. The end point readout of this assay is based on quantitation of intracellular ATP, an indicator of metabolic activity, using the luciferase reaction. Luciferase catalyzes the oxidation of beetle Luciferin to oxyluciferin and light in the presence of ATP. The luminescent signal is proportional to amount of ATP present.
Using the CellTiter-Glo luminescent cell viability assay, the amount of cellular ATP was measured in the renal proximal tubule cells with complete culture medium following compound treatment for 40 hours. The assay was performed in opaque white Kalypsys 1536-well plates. In the screen, tamoxifen and doxorubicin were used as positive controls. Library compounds were measured for their ability to cause acute toxicity in the cell line, as reflected by a decrease in intracellular ATP levels, in a concentration-dependent manner. […] AC50 values were determined from concentration-response data modeled with the standard Hill equation.
qHTS protocol for CellTiter Glo renal proximal tubule cell assay
[Step] [Parameter] [Value] [Description]
1. Reagent; 5 uL; 1000 renal proximal tubule cells/well
2. Time; 5 hr; 37 °C incubation
4. Controls; 23 nL; Tamoxifen 0.34 uM to 100 uM & Doxorubicin 0.02 nM to 100 uM
5. Time; 40 hr; 37 °C incubation
6. Reagent; 5 uL; CellTiter Glo reagent
7. Time; 20 min; Room Temperature
8. Detection; Luminescence; Viewlux plate reader
Keywords: cell viability, cytotoxicity, renal proximal tubule cells, luminescence, NTPHTS, NTPHTS_NCGC, NIEHS, EPA, DSSTox, MLSMR, MLSCN, NIH Roadmap, qHTS, NCGC

SMILES | activity change, negative = cytotoxicity
C[C@@H]1O[C@@H](O[C@@H]2[C@@H](O)[C@H](OCCc3ccc(O)c(O)c3)O[C@H](CO[C@@H]3O[C@H](CO)[C@@H](O)[C@H](O)[C@H]3O)[C@H]2OC(=O)/C=C/c2ccc(O)c(O)c2)[C@H](O)[C@H](O)[C@H]1O | -15.5%
CCC=O | -6.33%
Nc1cccc(N)c1 | 13.8%
C=CCOC(=O)CCCCCCCC | -3.13%
O=C(O)c1ccccc1Cl | -5.4%
Cc1ccc(C)cc1 | -11.8%
c1ccc2c(c1)Oc1ccccc1S2 | -11.2%
CN(C)CCCCl | -11.3%
C=CCn1c(=O)n(CC=C)c(=O)n(CC=C)c1=O | -9.26%
CCCCCCO | 0.684%
O=C(Cl)c1cccc([N+](=O)[O-])c1 | 2.06%
Cc1ccc(C)o1 | -6.14%
CC/C=C1/OC(=O)c2ccccc21 | 1.8%
COc1ccc(N=[N+]([O-])c2ccc(OC)cc2)cc1 | -7.2%
CCCCC(CC)CNCC(CC)CCCC (stereo not given) | -3.86%
Cc1ccc(S(=O)(=O)NC2CCCCC2)cc1 | -6.44%
CCCCCO | -3.79%
C(=C/c1ccccc1)/c1ccccc1 | -5.57%
Nc1ccc(Cl)cc1[N+](=O)[O-] | -19.8%
ClC/C=C/CCl | 0.0383%

SMILES | activity change, negative = cytotoxicity
O=[N+]([O-])c1ccc(NCCO)c(OCCO)c1 | -15.8%
Cc1ccccc1C(=O)O | 1.96%
Nc1cc(Cl)c(N)c(Cl)c1 | -29.2%
O=[N+]([O-])c1c(Cl)cc(Cl)cc1Cl | -1.15%
CCCCCCCCN | 2.82%
CCOc1ccccc1N | 4.98%
C=Cc1ccccn1 | -3.61%
C=Cc1ccccc1C=C | 7.7%
CC1CCC2CC1C2(C)C (stereo not given) | -5.42%
COc1ccc(N)c(C)c1 | 0.894%
NC(N)=S | 7.2%
Cc1ccccc1C#N | 0.906%
Cc1cccc(C(=O)O)c1 | -6.37%
N#Cc1ccccc1 | -4.4%
COC(=O)CCC(=O)OC | -9.37%
CNc1ccc([N+](=O)[O-])cc1 | -10.1%
C1CCOC1 | -6.78%
CC(O)CC(C)O (stereo not given) | -2.51%
CC(=O)CC(C)C | -5.84%
FB(F)F | -0.617%
